# Assay outcomes as filed in PubChem BioAssay.
# The list is not random: actives were taken first. Their share in the collection is about 2.2%.
# HIF act: HIF pathway transcriptional activation | U2OS HRE-luciferase reporter, luminescence; normalized: DMSO 0%, desferrioxamine 100% | activation, % at 7.5 µM (by protocol) | actives 0.32% (n = 300,000) | AID 1910;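 active = mean activation of at least 10% of the iron chelator positive control signal, with at least half of replicates also reaching 10%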
# GalR3 antag: antagonists of human GalR3; O60755; HEK293 GalR3-CNG cAMP membrane potential fluorescence; galR3 body fused to GalR1 C-terminus; inhibition, % at 3 µM; actives 0.44% (n = 360,000); AID 651719;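 active = inhibition above the screen-wide average plus 3 SD, cut at about 13% in these data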;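 also: forskolin and galanin both at EC90 stimulate the cells; cAMP rise reported by CNG channel membrane potential dye signal; 0% = forskolin plus galanin with DMSO and 100% = forskolin alone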
# Target sequence (O60755 1-299 limits assumed): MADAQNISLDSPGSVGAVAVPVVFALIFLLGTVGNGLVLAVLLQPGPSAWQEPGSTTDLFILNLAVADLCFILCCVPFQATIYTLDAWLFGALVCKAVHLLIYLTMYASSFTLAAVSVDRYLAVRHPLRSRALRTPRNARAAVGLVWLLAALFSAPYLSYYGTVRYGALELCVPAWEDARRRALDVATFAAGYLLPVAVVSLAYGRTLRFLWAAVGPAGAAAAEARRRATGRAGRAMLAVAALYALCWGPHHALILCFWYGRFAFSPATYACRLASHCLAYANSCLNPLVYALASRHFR
# FXN GAA850 act: increases GAA850 frataxin promoter reporter activity; activation, % at 6 µM; HEK293 lucGAA850 FXN promoter luciferase reporter, 24 h; percent of 10 µM SAHA response; actives 0.56% (n = 360,000);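 active = activation above the average of all compounds screened plus 3 SD, cutoff fixed separately per campaign, cut at about 7.5% in these data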;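 also: 0% = DMSO wells and 100% = 10 µM SAHA wells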
# Hsp70 act: transcriptional activators of Hsp70; actives 0.04% (n = 200,000); activation, % at 10 µM; HeLa Hsp70 promoter luciferase reporter, luminescence; scaled: vehicle 0, proteasome-inhibitor control 100%;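 active = activation above the mean across all tested compounds plus 3 SD, cutoff set per campaign, cut at about 5.5% in these data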;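 also: 100% = MG132 at 30 µM as the positive control and 0% = DMSO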
# SMARCA2 activ: activators of SMARCA2 function; activation, % at 9.1 µM; MG213 cells, MMTV-luciferase reporter, dexamethasone, overnight; actives 1% (n = 370,000); AID 652017; in the data active = activation above about 7.8%;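 also: 0% = vehicle wells and 100% = reference activator wells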
# GAA30 counter: GAA30 FXN promoter activation counter-screen. actives 66% (n = 1,900). HEK293 lucGAA30 FXN promoter luciferase, 24 h; DMSO = 0%, 5 µM ipriflavone = 100%. AID 588350. shares compounds with FXN GAA850 act. activation, % at 6 µM;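 active = mean activation above the mean of solvent-only control wells plus 3 SD, cut at about 22% in these data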;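 also: counterscreen of GAA850 promoter hits where activity marks nonselective or luminescence artifacts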
# FXN GAA850 conf: GAA850 FXN promoter activation confirmation; actives 86% (n = 1,900); HEK293 lucGAA850 FXN promoter luciferase reporter, 24 h; 100% = activation by SAHA; shares compounds with FXN GAA850 act; activation, % at 6 µM;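 active = mean activation above a set limit taken from the primary screen, cut at about 8% in these data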;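 also: 0% = DMSO wells and 100% = 10 µM SAHA wells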
# Active calls of the source: *; x = not tested or not shown.
SMILES,HIF act,GalR3 antag,FXN GAA850 act,Hsp70 act,SMARCA2 activ,GAA30 counter,FXN GAA850 conf
CCN1C(=O)[C@H]2[C@@H](c3ccc(C)cc3)N3C(=O)N(c4cccc(Cl)c4)C(=O)[C@@]3(CC)[C@H]2C1=O,0,-6,8.2*,x,1,9,7.9*
C=CCc1c(C)nc(-c2ccccc2)nc1Nc1ccccc1O,0,-1,7.9*,0,-3,30*,21*
COC(=O)C1=C(C)N(C)C(=NCc2ccc3c(c2)OCO3)NC1c1ccc(Cl)cc1 (stereo not given),x,-8,x,x,-6,x,x
Cc1ccc(N2C(=O)N3[C@H](c4cccc(C)c4)[C@@H]4C(=O)N(Cc5ccccc5)C(=O)[C@@H]4[C@]3(C)C2=O)cc1,0,0,7.6*,x,0,18,8.5*
Cc1nc(/N=C(\N)NC(=O)c2ccccc2)nc2ccccc12,2,x,8.3*,0,x,97*,33*
Cc1cccc(NC(=O)Nc2cccc(C#N)c2)n1,9,-2,8.0*,1,2,90*,70*
CCOc1cc(-c2nc3ccccc3s2)ccc1O,2,-6,9.4*,x,6,99*,29*
Clc1ccc(-c2cc(-c3nnc4sc(Cc5cccs5)nn34)[nH]n2)cc1,x,x,x,x,-2,x,x
COc1ccccc1NC(=O)N(Cc1ccccc1)c1ccccn1,0,3,9.7*,0,-6,38*,20*
COc1cc(/C=N/NC(=O)c2cc(C)oc2C)ccc1O,0,-3,0,0,-1,x,x
CCCn1c2ccccc2c2nnc(SCCN3CCOCC3)nc21,-1,-6,3,x,-1,x,x
Cn1cccc1C(=O)N1CCN(S(=O)(=O)c2ccc(C(C)(C)C)cc2)CC1,x,x,x,x,-2,x,x
NC(Cc1ccc(Cl)cc1)c1csc(NC(=O)Nc2ccccc2)n1 (stereo not given),x,0,7.6*,x,-6,14,11*
CCOc1ccc(Nc2n[nH]c(=S)s2)cc1,1,-7,9.8*,0,3,116*,32*
C=CS(=O)(=O)N(Cc1nnn(Cc2ccccc2)c1Br)[C@@H](CC(C)C)C(=O)OC,x,x,x,x,-7,x,x
N/C(=N/OC(=O)c1ccccc1Cl)c1nonc1N,0,-1,3,0,8,x,x
CCOC(=O)C1=C(CSc2nc(-c3ccccc3)ccc2C#N)OC(N)=C(C#N)C1c1ccc(OC)cc1 (stereo not given),4,-2,8.9*,0,3,66*,25*
CN(Cc1ccc(F)cc1)C(=O)CN1C(=O)C2(OCCCO2)c2ccccc21,x,x,x,x,-3,x,x
COc1cccc(-c2nnc(-c3ccc(C(F)(F)F)cc3)o2)c1,4,-5,2,0,1,x,x
O=C(O)CCC(=O)N1CCN(S(=O)(=O)c2ccc3ccccc3c2)CC1,-8,-7,0,x,-4,x,x
CC1CCN(S(=O)(=O)c2ccc3c(c2)C(=NO)c2cc(S(=O)(=O)N4CCC(C)CC4)ccc2-3)CC1,x,0,11*,0,0,-71,30*
Cn1c(=O)c2c(nc(SCCN3CCOCC3)n2Cc2ccc(F)cc2)n(C)c1=O,2,2,9.0*,0,6,99*,36*
Cc1occc1-c1nnc(SCC(=O)Nc2ccccn2)n1-c1ccccc1,x,x,x,x,-3,x,x
CCN(CC)S(=O)(=O)c1ccc(OC(C)C)nc1,0,-5,1,0,-2,x,x
CC1(C)CC(=O)c2c(O)cc(OCc3ccc(Br)cc3)cc2O1,3,-8,9.4*,0,4,99*,36*
SMILES,HIF act,GalR3 antag,FXN GAA850 act,Hsp70 act,SMARCA2 activ,GAA30 counter,FXN GAA850 conf
Cn1cccc1C(=O)N1CCN(S(=O)(=O)c2ccc(Cl)s2)CC1,x,x,x,x,-3,x,x
CCCCOC(=O)Nc1ccc(N2CCCCC2)cc1,1,0,8.1*,0,1,93*,31*
CCc1ccc(Oc2cc(Cl)nc(N)n2)cc1,2,-1,7.7*,0,2,103*,36*
Cc1nn(-c2ccccc2)c(Cl)c1/C=N/NC(=O)c1ccnn1C,4,0,7.7*,x,6,116*,42*
CCc1ccc(CN(C(=O)c2cc3ccccc3oc2=O)C2CCS(=O)(=O)C2)cc1 (stereo not given),2,-1,3,0,3,x,x
COC1=C[C@H](C(=O)NCCNC(C)=O)[C@@]2(C)Cc3ccccc3[C@H]2CC1=O,x,x,x,x,-3,x,x
Cc1ccc(-n2ncc(Br)c(Br)c2=O)cc1,-7,x,7,5,x,x,x
CCOC(=O)c1[nH]c(C)c(C(=O)C(C)C)c1C,1,-5,8.8*,0,5,77*,24*
Clc1nc2ccccc2cc1/C=N/Nc1nc2ccccc2[nH]1,1,-6,8.4*,0,5,128*,44*
CCCCCOCC1CC(C/C(C)=N/NC(N)=O)(C(=O)OCC)C(=O)O1 (stereo not given),-1,-6,-1,x,-1,x,x
CC1(C)CC(=O)c2ccc(OCc3ccc([N+](=O)[O-])cc3)cc2O1,3,-2,8.4*,x,3,136*,50*
Cc1ccc(Cn2cc(CN(C(C)(C)C)S(=O)(=O)c3ccc(F)cc3Br)nn2)cc1,x,x,x,x,-3,x,x
COc1ccc(Cn2nnnc2C(c2cc3cc(C)cc(C)c3[nH]c2=O)N2CCOCC2)cc1 (stereo not given),0,-5,8.1*,0,-3,11,7
Cc1c(C(=O)Nc2ccncc2)sc2nc(-c3ccc(F)cc3)cn12,2,x,15*,0,5,46*,25*
CCN(CC)S(=O)(=O)c1ccc(OC)nc1,0,-4,11*,0,2,20,6
CC(Nc1cc(N2CCNCC2)ccc1[N+](=O)[O-])c1ccccc1 (stereo not given),1,-10,8.5*,0,3,12,7
COc1ccccc1C1=Nn2c(nnc2C2CCCCC2)SC1,x,0,1,0,-4,x,x
Cc1ccc(C(=O)N/N=C\c2cccn2C)cn1,-29,-4,3,0,0,x,x
C=C[C@@]1(C)CC(=O)[C@]2(O)[C@@]3(C)[C@@H](O)CCC(C)(C)[C@@H]3[C@H](OC(C)=O)[C@H](O)[C@@]2(C)O1,-1,-22,12*,x,6,7,14*
CN(C)S(=O)(=O)n1cc(/C=C(\NC(=O)c2ccccc2Cl)C(=O)N2CCCC2)c2ccccc21,-1,-3,8.8*,x,-1,15,11*
O=C(N[C@H](Cc1ccccc1)C(=O)N1CCN(CC(=O)N2CCCC2)CC1)[C@H]1O[C@@H](n2ccc(=O)[nH]c2=O)[C@H](O)[C@@H]1O,x,-3,x,x,-2,x,x
CS(=O)c1ccccc1COC(=O)Nc1ccc(Cl)cc1 (stereo not given),0,2,1,0,2,x,x
